Source: PubChem (The Scripps Research Institute Molecular Screening Center)
A selection: hits, their analogues and other compounds. The true share with any hit is near 4.8%.
hcDAF-12 act – activates DAF-12 receptor from parasite H. contortus; activation, % at 6.8 µM; HEK293 hcDAF-12 lit1-tk-luc reporter, luminescence; 0% DMSO, 100% Δ7-dafachronic acid; 1.4% of 370,000 active; AID 652067;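 active = activation above the mean of all tested compounds plus 3 SD, cut at about 5.5% in these data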
DAX1 inh-1 – inhibitors of human orphan nuclear receptor DAX1 (NR0B1); HEK293 Gal4-DAX1 luciferase reporter, luminescence; 0.99% of 340,000 active; inhibition, % at 6.75 µM; P51843;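 active = inhibition above the mean over all tested compounds plus 3 SD, cut at about 4.2% in these data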;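 note: inhibition shows as a rise in luminescence from relieved DAX1 repression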
Target sequence (P51843 207-470 limits assumed): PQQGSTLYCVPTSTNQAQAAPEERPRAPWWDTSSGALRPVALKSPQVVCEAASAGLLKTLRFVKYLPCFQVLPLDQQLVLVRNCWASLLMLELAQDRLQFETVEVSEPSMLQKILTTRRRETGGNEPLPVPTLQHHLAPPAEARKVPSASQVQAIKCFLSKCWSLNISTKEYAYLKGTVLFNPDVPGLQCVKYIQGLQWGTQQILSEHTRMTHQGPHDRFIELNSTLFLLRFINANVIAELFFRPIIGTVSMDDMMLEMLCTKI
ssDAF-12 act – activators of S. stercoralis DAF-12 nuclear receptor | HEK293 ssDAF-12/GRIP1 lit1-tk-luc reporter, luminescence; % of 3 µM dafachronic acid response | activation, % at 6.8 µM | 1% of 370,000 active;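 active = activation above the mean over all tested compounds plus 3 SD, cut at about 0.9% in these data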
SMARCA2 activ – activators of SMARCA2 function; MG213 cells, MMTV-luciferase reporter, dexamethasone, overnight; activation, % at 9.1 µM; 1% of 370,000 active; AID 652017; in the data active = activation above about 7.8%
DAX1 inh-2 – inhibitors of DAX1 repression of SF-1 activated StAR promoter; HEK293T StAR-luciferase reporter, SF-1/DAX-1 repression relief; inhibition, % at 6.8 µM; 1.1% of 370,000 active; AID 652010;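 active = inhibition above the mean over all tested compounds plus 3 SD, cut at about 3.6% in these data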;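 note: higher inhibition means more luminescence from relief of DAX-1 repression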
hgDAF-12 ag – activates the H. glycines DAF-12 receptor ligand-binding domain; AID 687014; HEK293 GAL4-hgDAF12 UAS-luciferase reporter, agonist luminescence; normalized to butyrate control; activation, % at 6.8 µM; 1.8% of 370,000 active;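 active = activation above a cutoff set at the mean of all screened compounds plus 3 SD, cut at about 10% in these data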
LXRb hcDAF ctr – activates human LXR-beta, counter-screen for hcDAF-12 agonists | shares compounds with hcDAF-12 act | HEK293 Gal4-LXR tk-luc reporter, luminescence, 24 h; normalized: DMSO 0%, positive control 100% | activation, % at 6.8 µM | 3,400 tested, under 10 active | AID 743027;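 active = mean percent activation of the reporter above a cutoff set as the average over tested compounds plus their standard deviation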
Target sequence (P55055 whole entry, looked up, the tested form may be a part): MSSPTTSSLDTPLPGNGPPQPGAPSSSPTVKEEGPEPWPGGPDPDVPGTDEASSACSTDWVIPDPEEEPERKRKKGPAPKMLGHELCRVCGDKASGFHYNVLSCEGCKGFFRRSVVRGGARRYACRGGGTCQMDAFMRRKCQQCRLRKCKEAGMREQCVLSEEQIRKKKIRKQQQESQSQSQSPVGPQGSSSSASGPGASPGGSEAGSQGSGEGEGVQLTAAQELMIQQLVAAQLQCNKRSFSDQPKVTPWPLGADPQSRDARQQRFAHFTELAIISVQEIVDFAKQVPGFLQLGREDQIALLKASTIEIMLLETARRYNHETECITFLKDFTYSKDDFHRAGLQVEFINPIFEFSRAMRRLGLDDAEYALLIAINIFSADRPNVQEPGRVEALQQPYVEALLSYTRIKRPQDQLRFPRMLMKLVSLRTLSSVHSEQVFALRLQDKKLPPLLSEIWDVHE
hcDAF12 ag – hcDAF-12 agonism, confirmation assay; activation, % at 6.8 µM; HEK293 hcDAF-12 lit1-tk-luc reporter, luminescence; % of Δ7-dafachronic acid response; shares compounds with hcDAF-12 act; 61% of 3,400 active; AID 743032;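 active = mean activation across triplicate tests above the threshold derived from the earlier primary screen, cut at about 5.5% in these data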
hgDAF12 ag – confirmation of H. glycines DAF-12 agonists. shares compounds with hgDAF-12 ag. HEK293 GAL4-hgDAF12 luciferase reporter, agonist mode; percent of butyrate response. activation, % at 6.8 µM. 80% of 3,300 active. AID 743050;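 active = mean activation over triplicate wells above the hit cutoff derived from the earlier primary screen, cut at about 11% in these data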
LXR ag 2 – activates human LXR-beta, counter-screen for DAF-12 agonists. HEK293 Gal4-LXR luciferase reporter, 24 h. 3,300 tested, under 10 active. shares compounds with hgDAF-12 ag. AID 743051. activation, % at 6.8 µM;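 active = mean activation of the triplicate above a set limit carried over from the primary screen, none filed active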
Each line names hits and unclear results; the compound was inactive in the other large screens (follow-up assays come after a bar, where shown).

NC(=S)NN=C(c1ccccc1)c1ccccc1	none
CC12COC3(C(=O)Nc4ccc5ccccc5c4)CC1CCC32C (configuration not stated)	hcDAF-12 act 7.3, ssDAF-12 act 1.9, hgDAF-12 ag 19 | LXRb hcDAF ctr inactive | hcDAF12 ag 6.9 | hgDAF12 ag 16 | LXR ag 2 inactive
Cc1ccc2nc(-c3cccc(N)c3)[nH]c2c1	none
C[C@@H]1Cc2cc(O)cc(O)c2C(=O)O1	none (no result: DAX1 inh-1)
O=C(Nc1nccs1)c1ccc(-c2ccc(Cl)cc2)o1	hcDAF-12 act 6.6, DAX1 inh-1 4.6, ssDAF-12 act 1.3, DAX1 inh-2 4.3, hgDAF-12 ag 17 | LXRb hcDAF ctr inactive | hcDAF12 ag inactive | hgDAF12 ag 22 | LXR ag 2 inactive
O=C(Nc1ccccc1)Nc1cccc2cccnc12	hcDAF-12 act 9.0, ssDAF-12 act 1.8, hgDAF-12 ag 15.2 | LXRb hcDAF ctr inactive | hcDAF12 ag 8.6 | hgDAF12 ag 16.5 | LXR ag 2 inactive
C/C(=N\Nc1ccc(C(=O)O)cc1)c1ccc(Cl)s1	hcDAF-12 act 8.2, ssDAF-12 act 1.1, hgDAF-12 ag 16 | LXRb hcDAF ctr inactive | hcDAF12 ag 11 | hgDAF12 ag 20 | LXR ag 2 inactive
c1ccc2c(c1)CCN(c1nc3cc4c(cc3s1)OCO4)C2	hcDAF-12 act 8.8, ssDAF-12 act 2.2, DAX1 inh-2 4.2, hgDAF-12 ag 13.9 | LXRb hcDAF ctr inactive | hcDAF12 ag 8.1 | hgDAF12 ag 19.1 | LXR ag 2 inactive
Cc1csc(Nc2ccc(Cl)cc2)n1	none
CCCn1cc(C(=O)Nc2ccc(Oc3cccnc3)cc2)c2ccccc21	none (no result: DAX1 inh-1)
CSc1nnc(-c2ccccc2SC)o1	none
COc1ccc2[nH]c3nc(SC(C)C)nnc3c2c1	hcDAF-12 act 14, ssDAF-12 act 1.5, DAX1 inh-2 3.9, hgDAF-12 ag 21 | LXRb hcDAF ctr inactive | hcDAF12 ag 9.1 | hgDAF12 ag inactive | LXR ag 2 inactive
CNC(=O)c1cc2cccc(OC)c2oc1=O	none
CCOc1[nH]n(-c2ccccc2)c(=O)c1C=Nc1ccc(OC)cc1	none
Clc1cc(Cl)cc(CNC2CCC23CCCCC3)c1 (configuration not stated)	none (no result: DAX1 inh-1, SMARCA2 activ, DAX1 inh-2)
Oc1[nH]c2ccccc2c1C=Nc1ccccc1	hcDAF-12 act 8.3, DAX1 inh-1 12.8, ssDAF-12 act 1.6, hgDAF-12 ag 21.0 | LXRb hcDAF ctr inactive | hcDAF12 ag 8.9 | hgDAF12 ag 24.1 | LXR ag 2 inactive
Cc1ccc2c(c1)N=C(c1ccccc1)CC(C(Cl)Cl)=N2	hcDAF-12 act 15.3, ssDAF-12 act 1.8, hgDAF-12 ag 13.6 | LXRb hcDAF ctr inactive | hcDAF12 ag 8.1 | hgDAF12 ag 19.1 | LXR ag 2 inactive
O=C(NC1CCCCCC1)c1cccc(N2CCCC2=O)c1	hcDAF-12 act 7.8, hgDAF-12 ag 13 | LXRb hcDAF ctr inactive | hcDAF12 ag 10 | hgDAF12 ag 13 | LXR ag 2 inactive
Nc1c(C(=O)NCC(O)c2ccccc2)cnn1-c1ccccc1 (configuration not stated)	hcDAF-12 act 6.6, hgDAF-12 ag 18 (no result: DAX1 inh-1) | LXRb hcDAF ctr inactive | hcDAF12 ag 6.2 | hgDAF12 ag 14 | LXR ag 2 inactive
COC(=O)[C@]12C[C@H](CC(=O)NCCCCc3ccccc3)C(=O)N(Cc3ccc4c(c3)OCO4)C1=C[C@H](COCc1ccccc1)O[C@@H]2C	none (no result: DAX1 inh-1)
COc1ccc(-c2cc(-c3nnc(SCC(=O)Nc4nccs4)n3N)[nH]n2)cc1	none (no result: DAX1 inh-1)
CC1=NC(=O)C(N=Nc2cccc(O)c2)N1c1ccccc1 (configuration not stated)	hcDAF-12 act 9.3, hgDAF-12 ag 14 | LXRb hcDAF ctr inactive | hcDAF12 ag 12 | hgDAF12 ag 16 | LXR ag 2 inactive
N#CCC(=O)Nc1ccc(C(=O)OCC(=O)NCc2ccc3c(c2)OCO3)cc1	none
COc1ccc(-n2nc(C(=O)Nc3ccc4c(c3)OCO4)c3ccccc3c2=O)cc1	none
CCCCc1nc2cc(C(=O)N(C)CCc3cn[nH]c3)ccc2o1	none
CN(Cc1ccccc1)S(=O)(=O)c1cccc(C(=O)OCc2cccc(C(F)(F)F)c2)c1	none (no result: DAX1 inh-1)
CSc1ccc(C(=O)NCC2CCN(C(=O)C(=O)c3cc4ccccc4o3)CC2)cc1	none (no result: DAX1 inh-1)
O=c1[nH]c(COc2ccccc2)nc2ccccc12	none
Cc1cc(=O)[nH]c(SCC(=O)Nc2cccc3ccccc23)c1C#N	none (no result: hcDAF-12 act, ssDAF-12 act, SMARCA2 activ, DAX1 inh-2, hgDAF-12 ag)
C=CCNc1ncnc2c1cnn2-c1ccc(OC)cc1	hcDAF-12 act 6.6, ssDAF-12 act 0.9, DAX1 inh-2 4.3, hgDAF-12 ag 14 | LXRb hcDAF ctr inactive | hcDAF12 ag 5.8 | hgDAF12 ag 17 | LXR ag 2 inactive
Cn1c(CNc2ccc(Br)cc2)nc2ccccc21	hcDAF-12 act 12, DAX1 inh-1 4.7, ssDAF-12 act 1.4, hgDAF-12 ag 14 | LXRb hcDAF ctr inactive | hcDAF12 ag 11 | hgDAF12 ag 18 | LXR ag 2 inactive
CN(C)S(=O)(=O)c1cccc(C(=O)Nc2ccc3c(c2)CCC3)c1	hcDAF-12 act 6.9, hgDAF-12 ag 22 | LXRb hcDAF ctr inactive | hcDAF12 ag 7.4 | hgDAF12 ag 19 | LXR ag 2 inactive
Cc1cc(C)c(C)c(C(=O)CSc2nnc(-c3ccc4[nH]c(C)c(C)c4c3)o2)c1C	none
CCNC(=S)/N=C(\N)Nc1nc(C)c2cc(C)ccc2n1	hcDAF-12 act 6.6, DAX1 inh-1 4.6, DAX1 inh-2 4.3, hgDAF-12 ag 14 | LXRb hcDAF ctr inactive | hcDAF12 ag 7.6 | hgDAF12 ag 13 | LXR ag 2 inactive
COc1ccc(Cc2c(-c3cccc(Cl)c3)nc3cc(C)c(Br)c(C)n23)c(C)c1	hcDAF-12 act 6.9, ssDAF-12 act 2.0 (no result: DAX1 inh-1) | LXRb hcDAF ctr inactive | hcDAF12 ag inactive
CC(=O)N1c2cc(S(=O)(=O)Nc3c(C)n(C)n(-c4ccccc4)c3=O)c(Br)cc2CC1C (configuration not stated)	none (no result: DAX1 inh-1)
